# Measurements as given in ChEMBL document CHEMBL2218924, “A broad activity screen in support of a chemogenomic map for kinase signalling research and drug discovery” (Biochem J, 2013).
# What was measured:
# [1] = biological target: Protein kinase C eta type (Homo sapiens) (UniProt P24723); details: at 1 µM
# [2] = biological target: Protein kinase C eta type (Homo sapiens) (UniProt P24723); details: at 10 µM
# [3] = biological target: Protein kinase C theta type (Homo sapiens) (UniProt Q04759); details: at 1 µM
# [4] = biological target: Protein kinase C theta type (Homo sapiens) (UniProt Q04759); details: at 10 µM
# [5] = biological target: T1, Protein kinase C iota type (Homo sapiens) (UniProt P41743); details: at 1 µM
# T1 sequence (whole entry): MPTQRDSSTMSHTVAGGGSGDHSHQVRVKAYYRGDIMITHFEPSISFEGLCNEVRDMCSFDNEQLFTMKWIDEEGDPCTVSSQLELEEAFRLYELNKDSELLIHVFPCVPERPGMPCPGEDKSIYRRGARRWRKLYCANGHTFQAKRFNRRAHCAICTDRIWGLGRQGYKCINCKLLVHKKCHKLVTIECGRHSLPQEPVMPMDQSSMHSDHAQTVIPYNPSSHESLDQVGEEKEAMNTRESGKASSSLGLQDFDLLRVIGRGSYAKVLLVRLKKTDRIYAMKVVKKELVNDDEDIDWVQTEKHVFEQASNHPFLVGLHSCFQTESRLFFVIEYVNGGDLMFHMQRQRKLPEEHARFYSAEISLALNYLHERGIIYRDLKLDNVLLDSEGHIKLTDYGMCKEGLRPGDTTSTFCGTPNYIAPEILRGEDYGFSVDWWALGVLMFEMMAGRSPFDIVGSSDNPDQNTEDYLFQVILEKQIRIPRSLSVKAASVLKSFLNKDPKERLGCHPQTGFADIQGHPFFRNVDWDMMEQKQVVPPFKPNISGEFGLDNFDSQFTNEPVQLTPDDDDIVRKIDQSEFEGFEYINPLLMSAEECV
# [6] = biological target: T1, Protein kinase C iota type (Homo sapiens); details: at 10 µM
# [7] = biological target: T2, Serine/threonine-protein kinase D1 (Homo sapiens) (UniProt Q15139); details: at 1 µM
# T2 sequence (whole entry): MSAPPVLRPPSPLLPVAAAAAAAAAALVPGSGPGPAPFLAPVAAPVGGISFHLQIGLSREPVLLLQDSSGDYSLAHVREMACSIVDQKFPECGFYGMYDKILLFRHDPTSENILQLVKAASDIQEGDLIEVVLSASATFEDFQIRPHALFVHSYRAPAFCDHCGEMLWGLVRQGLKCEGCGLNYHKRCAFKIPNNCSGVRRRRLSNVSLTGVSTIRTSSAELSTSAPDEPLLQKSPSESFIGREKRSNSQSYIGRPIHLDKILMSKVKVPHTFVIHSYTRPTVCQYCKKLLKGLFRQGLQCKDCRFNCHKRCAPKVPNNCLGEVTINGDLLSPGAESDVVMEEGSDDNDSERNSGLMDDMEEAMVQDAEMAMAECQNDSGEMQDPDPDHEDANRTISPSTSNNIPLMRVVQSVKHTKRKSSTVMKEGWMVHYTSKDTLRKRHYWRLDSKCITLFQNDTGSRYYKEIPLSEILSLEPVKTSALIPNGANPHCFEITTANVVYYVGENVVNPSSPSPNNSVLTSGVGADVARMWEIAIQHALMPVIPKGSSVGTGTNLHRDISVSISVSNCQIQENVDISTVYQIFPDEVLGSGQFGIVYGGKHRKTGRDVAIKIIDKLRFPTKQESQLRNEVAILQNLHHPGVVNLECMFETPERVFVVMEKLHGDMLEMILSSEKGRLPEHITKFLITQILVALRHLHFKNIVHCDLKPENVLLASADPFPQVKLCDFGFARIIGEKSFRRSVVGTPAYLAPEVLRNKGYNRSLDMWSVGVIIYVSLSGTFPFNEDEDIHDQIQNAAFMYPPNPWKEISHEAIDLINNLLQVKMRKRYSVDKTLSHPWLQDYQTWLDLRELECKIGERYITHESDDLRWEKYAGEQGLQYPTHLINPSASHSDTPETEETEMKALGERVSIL
# [8] = biological target: T2, Serine/threonine-protein kinase D1 (Homo sapiens); details: at 10 µM
# [9] = biological target: T3, Serine/threonine-protein kinase D2 (Homo sapiens) (UniProt Q9BZL6); details: at 1 µM
# T3 sequence (whole entry): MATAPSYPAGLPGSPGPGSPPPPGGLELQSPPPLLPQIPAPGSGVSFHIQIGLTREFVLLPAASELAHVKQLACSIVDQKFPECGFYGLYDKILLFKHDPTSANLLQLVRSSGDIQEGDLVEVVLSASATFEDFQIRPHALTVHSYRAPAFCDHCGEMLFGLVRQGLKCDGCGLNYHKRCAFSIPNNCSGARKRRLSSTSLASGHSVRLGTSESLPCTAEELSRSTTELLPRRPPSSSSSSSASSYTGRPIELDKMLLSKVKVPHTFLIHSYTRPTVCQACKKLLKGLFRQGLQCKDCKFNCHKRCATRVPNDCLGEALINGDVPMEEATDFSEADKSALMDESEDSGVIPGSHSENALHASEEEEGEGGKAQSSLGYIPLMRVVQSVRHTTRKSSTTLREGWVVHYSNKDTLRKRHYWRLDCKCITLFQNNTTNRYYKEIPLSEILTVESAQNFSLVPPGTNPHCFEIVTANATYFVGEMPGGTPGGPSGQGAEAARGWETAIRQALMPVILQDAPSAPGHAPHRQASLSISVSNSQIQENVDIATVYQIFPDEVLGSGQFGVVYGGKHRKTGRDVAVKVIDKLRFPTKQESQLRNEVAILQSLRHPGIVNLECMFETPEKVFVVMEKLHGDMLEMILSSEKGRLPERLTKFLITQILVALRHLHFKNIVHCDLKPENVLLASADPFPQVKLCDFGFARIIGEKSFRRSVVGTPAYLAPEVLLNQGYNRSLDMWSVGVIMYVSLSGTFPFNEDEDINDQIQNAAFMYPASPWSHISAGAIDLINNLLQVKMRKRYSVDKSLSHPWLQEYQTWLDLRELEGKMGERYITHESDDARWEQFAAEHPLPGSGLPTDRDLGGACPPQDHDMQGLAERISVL
# [10] = biological target: T3, Serine/threonine-protein kinase D2 (Homo sapiens); details: at 10 µM
# [11] = biological target: T4, cGMP-dependent protein kinase 1 (Homo sapiens) (UniProt Q13976); details: at 1 µM
# T4 sequence (whole entry): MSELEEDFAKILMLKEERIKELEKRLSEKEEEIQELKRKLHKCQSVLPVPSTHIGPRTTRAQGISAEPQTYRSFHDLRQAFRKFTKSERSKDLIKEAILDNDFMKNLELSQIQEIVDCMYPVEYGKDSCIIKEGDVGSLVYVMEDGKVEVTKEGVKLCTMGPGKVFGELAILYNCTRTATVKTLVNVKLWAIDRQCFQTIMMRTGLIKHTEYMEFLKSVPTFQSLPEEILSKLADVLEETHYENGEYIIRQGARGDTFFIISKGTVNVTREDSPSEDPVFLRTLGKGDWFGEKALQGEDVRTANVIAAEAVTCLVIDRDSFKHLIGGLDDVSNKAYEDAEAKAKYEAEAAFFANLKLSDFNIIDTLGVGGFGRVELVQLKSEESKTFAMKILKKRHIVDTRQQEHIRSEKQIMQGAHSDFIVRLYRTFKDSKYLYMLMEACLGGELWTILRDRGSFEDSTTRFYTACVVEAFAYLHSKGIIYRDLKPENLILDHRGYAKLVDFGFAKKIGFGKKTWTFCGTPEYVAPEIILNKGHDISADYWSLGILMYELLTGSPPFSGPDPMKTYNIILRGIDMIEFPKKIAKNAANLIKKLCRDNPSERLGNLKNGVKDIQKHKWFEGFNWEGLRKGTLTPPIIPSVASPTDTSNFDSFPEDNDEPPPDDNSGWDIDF
# [12] = biological target: T4, cGMP-dependent protein kinase 1 (Homo sapiens); details: at 10 µM
# [13] = biological target: T4, cGMP-dependent protein kinase 1 (Homo sapiens); details: at 1 µM; remark: listed apart in the source
# [14] = biological target: T4, cGMP-dependent protein kinase 1 (Homo sapiens); details: at 10 µM; remark: listed apart in the source
# [15] = biological target: T5, MAP kinase-activated protein kinase 5 (Homo sapiens) (UniProt Q8IW41); details: at 1 µM
# T5 sequence (whole entry): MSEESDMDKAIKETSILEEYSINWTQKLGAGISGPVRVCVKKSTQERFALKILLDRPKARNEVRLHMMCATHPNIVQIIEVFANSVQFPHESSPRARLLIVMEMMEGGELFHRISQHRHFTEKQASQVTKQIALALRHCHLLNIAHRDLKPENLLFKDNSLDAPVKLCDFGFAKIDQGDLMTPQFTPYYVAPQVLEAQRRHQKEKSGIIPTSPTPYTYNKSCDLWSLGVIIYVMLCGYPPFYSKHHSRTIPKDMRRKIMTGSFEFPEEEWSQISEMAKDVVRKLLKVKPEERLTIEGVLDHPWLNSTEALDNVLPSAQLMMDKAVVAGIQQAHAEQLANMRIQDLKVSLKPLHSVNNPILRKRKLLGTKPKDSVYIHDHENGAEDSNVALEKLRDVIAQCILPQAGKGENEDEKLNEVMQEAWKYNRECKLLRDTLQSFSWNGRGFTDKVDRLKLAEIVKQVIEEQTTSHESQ
# [16] = biological target: T5, MAP kinase-activated protein kinase 5 (Homo sapiens); details: at 10 µM
# [17] = biological target: Serine/threonine-protein kinase N2 (Homo sapiens) (UniProt Q16513); details: at 1 µM
# [18] = biological target: Serine/threonine-protein kinase N2 (Homo sapiens) (UniProt Q16513); details: at 10 µM
# [19] = biological target: Tyrosine-protein kinase FRK (Homo sapiens) (UniProt P42685); details: at 1 µM
# [20] = biological target: Tyrosine-protein kinase FRK (Homo sapiens) (UniProt P42685); details: at 10 µM
# Chain of Tyrosine-protein kinase FRK (Homo sapiens) (P42685 whole entry): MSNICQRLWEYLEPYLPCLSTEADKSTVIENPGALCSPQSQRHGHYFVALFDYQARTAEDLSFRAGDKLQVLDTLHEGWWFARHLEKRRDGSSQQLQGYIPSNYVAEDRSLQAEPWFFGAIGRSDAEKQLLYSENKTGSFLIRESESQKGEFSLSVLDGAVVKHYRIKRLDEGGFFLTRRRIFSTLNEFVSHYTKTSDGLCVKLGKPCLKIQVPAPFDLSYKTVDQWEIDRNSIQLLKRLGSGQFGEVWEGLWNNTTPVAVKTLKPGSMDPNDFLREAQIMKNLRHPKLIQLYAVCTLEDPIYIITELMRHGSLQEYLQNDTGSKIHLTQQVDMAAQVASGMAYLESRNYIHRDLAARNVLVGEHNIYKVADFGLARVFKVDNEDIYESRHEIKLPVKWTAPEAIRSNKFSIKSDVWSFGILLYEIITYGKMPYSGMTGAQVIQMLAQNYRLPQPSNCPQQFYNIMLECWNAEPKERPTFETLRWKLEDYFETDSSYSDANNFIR
# Chain of Serine/threonine-protein kinase N2 (Homo sapiens) (Q16513 whole entry, looked up): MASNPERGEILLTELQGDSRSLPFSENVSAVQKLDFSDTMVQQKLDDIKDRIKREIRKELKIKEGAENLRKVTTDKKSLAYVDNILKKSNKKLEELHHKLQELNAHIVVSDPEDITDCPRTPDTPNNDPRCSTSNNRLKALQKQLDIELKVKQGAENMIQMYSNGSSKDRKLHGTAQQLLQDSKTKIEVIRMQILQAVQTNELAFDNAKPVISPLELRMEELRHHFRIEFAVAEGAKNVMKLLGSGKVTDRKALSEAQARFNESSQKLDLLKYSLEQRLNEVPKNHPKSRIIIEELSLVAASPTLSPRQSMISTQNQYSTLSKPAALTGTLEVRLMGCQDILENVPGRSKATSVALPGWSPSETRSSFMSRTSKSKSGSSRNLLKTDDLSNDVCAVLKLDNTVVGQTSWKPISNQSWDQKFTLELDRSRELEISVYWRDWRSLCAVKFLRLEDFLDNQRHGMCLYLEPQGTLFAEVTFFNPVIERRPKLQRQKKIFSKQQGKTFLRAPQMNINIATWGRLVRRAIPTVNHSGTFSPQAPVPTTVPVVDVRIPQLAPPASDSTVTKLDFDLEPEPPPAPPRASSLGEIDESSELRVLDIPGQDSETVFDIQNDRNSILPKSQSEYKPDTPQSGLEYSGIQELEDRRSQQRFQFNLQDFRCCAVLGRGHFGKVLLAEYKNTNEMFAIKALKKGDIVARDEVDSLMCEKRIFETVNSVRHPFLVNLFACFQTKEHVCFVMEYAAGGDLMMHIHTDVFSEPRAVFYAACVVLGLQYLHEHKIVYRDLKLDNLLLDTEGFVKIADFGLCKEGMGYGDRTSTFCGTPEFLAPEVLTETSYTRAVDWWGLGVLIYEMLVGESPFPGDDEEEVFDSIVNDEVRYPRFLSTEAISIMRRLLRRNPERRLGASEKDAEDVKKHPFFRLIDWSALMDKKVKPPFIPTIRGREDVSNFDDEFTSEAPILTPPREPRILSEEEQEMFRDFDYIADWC
# Chain of Protein kinase C theta type (Homo sapiens) (Q04759 whole entry, looked up): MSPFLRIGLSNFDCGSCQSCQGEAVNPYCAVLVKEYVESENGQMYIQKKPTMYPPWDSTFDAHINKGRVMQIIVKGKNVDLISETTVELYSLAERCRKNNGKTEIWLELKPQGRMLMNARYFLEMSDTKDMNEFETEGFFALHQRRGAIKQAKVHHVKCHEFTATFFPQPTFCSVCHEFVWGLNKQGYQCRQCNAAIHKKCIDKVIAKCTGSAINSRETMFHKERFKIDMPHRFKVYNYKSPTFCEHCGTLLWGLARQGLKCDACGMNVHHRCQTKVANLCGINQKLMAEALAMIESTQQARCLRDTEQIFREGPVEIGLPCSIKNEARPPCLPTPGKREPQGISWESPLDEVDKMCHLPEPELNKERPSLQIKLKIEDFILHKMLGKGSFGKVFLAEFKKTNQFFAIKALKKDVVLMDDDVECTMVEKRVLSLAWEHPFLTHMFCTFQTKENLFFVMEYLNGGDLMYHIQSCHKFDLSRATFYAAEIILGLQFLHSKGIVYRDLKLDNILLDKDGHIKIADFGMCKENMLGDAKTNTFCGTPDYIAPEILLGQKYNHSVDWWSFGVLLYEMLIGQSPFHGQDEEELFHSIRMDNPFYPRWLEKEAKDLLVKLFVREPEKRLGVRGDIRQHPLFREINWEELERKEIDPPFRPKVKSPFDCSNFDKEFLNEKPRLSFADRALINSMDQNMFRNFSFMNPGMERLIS
# Chain of Protein kinase C eta type (Homo sapiens) (P24723 whole entry): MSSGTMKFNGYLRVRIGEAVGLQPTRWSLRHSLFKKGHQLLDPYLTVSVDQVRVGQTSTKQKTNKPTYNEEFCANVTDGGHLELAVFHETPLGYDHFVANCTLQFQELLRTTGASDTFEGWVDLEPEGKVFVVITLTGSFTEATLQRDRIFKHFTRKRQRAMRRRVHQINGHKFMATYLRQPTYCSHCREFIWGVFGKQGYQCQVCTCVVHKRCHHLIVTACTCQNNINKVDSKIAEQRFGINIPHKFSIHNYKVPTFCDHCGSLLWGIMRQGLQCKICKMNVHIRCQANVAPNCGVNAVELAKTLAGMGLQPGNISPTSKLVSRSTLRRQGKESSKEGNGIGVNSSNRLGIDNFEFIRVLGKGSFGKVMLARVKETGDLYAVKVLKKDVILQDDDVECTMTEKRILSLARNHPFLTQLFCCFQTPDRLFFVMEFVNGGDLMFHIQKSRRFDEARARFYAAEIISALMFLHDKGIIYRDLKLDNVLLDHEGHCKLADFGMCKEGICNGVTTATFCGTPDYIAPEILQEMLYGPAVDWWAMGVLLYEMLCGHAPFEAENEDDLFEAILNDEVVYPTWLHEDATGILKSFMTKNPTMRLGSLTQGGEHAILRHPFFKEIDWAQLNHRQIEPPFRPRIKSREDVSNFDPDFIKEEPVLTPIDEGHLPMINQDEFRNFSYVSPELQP
SMILES,residual activity [1] [%],residual activity [2] [%],residual activity [3] [%],residual activity [4] [%],residual activity [5],residual activity [6] [%],residual activity [7] [%],residual activity [8] [%],residual activity [9] [%],residual activity [10] [%],residual activity [11] [%],residual activity [12] [%],residual activity [13] [%],residual activity [14] [%],residual activity [15] [%],residual activity [16] [%],residual activity [17] [%],residual activity [18] [%],residual activity [19] [%],residual activity [20] [%]
CO[C@H]1C[C@@H]2CC[C@@H](C)[C@@](O)(O2)C(=O)C(=O)N2CCCC[C@H]2C(=O)O[C@H]([C@H](C)C[C@@H]2CC[C@@H](O)[C@H](OC)C2)CC(=O)[C@H](C)/C=C(\C)[C@@H](O)[C@@H](OC)C(=O)[C@H](C)C[C@H](C)/C=C/C=C/C=C/1C,93,76,94,113,89% (inactive),77,93,97,102,107,101,128,86,85,57,62,95,116,95,112
Oc1c2ccccc2c2c3c(cccc13)N=N2,86,82,90,76,117% (inactive),107,32,-1,92,36,79,79,90,60,59,14,74,32,91,58
NC(=O)c1ccc2[nH]c(-c3ccc(Oc4ccc(Cl)cc4)cc3)nc2c1,86,80,85,105,107% (inactive),96,109,79,99,84,99,105,105,77,91,67,101,90,94,106
Ic1cccc(CSc2nnc(-c3ccncc3)o2)c1,59,62,68,58,109% (inactive),107,72,71,97,98,105,96,88,49,105,117,83,70,77,78
